# IL1B secr inh: qHTS for Inhibitors of Inflammasome Signaling: IL-1-beta AlphaLISA Primary Screen. 360,000 compounds, 4.7% hits. activity change, % at 57.5 µM. THP-1 LPS/ATP IL-1B secretion, AlphaLISA, 16 h; hits give low values; in the data active = activity change below about -50%; inconclusive = mostly about -30% to -49%
#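 Secreted IL-1B measured by AlphaLISA bead assay after 16 h compound exposure of THP-1 cells; compounds (final up to 57.5 uM) added 1 h before LPS (250 ng/mL) and ATP (1.25 mM) stimulation; lower signal means less secretion.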
# DT40 TDP1 no CPT: qHTS for Inhibitors of human tyrosyl-DNA phosphodiesterase 1 (TDP1): qHTS in cells in absence of CPT. DT40 Tdp1-/- hTDP1 cells, no CPT, ATP luminescence, 48 h. Potency, µM (doses to about 46.2 µM), inactives show at the highest dose activity change, negative = growth inhibition, actives largely listed as inhibitors. 420,000 compounds, 15% hits. AID 686978, 2013; also: potency is read from the fitted curve at half-maximal effect; nearly all actives have a fitted effect of over 55% in size
#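 Chicken DT40 Tdp1-/- cells stably complemented with human TDP1 were seeded at 400 cells/well with DMSO in place of 20 nM camptothecin. After compound pinning, cells grew at least 48 hr at 37 °C; viability read by CellTiter-Glo luminescence.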
# DT40 TDP1 CPT: qHTS for Inhibitors of human tyrosyl-DNA phosphodiesterase 1 (TDP1): qHTS in cells in presence of CPT. chicken DT40 Tdp1-/-;hTDP1 cells + 20 nM CPT, ATP luminescence, 48 h. Potency, µM (top dose mostly 46.2 µM), for the others: at the highest dose activity change, negative = growth inhibition, most hits filed as inhibitors. 420,000 compounds, 12% hits. AID 686979, 2013; also: potency is read from the fitted curve at half-maximal effect; nearly all actives have a fitted effect of over 55% in size
#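 Chicken DT40 Tdp1-/- cells stably complemented with human TDP1 were seeded at 400 cells/well in medium containing 20 nM camptothecin, exposed to pin-transferred compounds, and grown at 37 °C for at least 48 hr. Viability was read as ATP luminescence.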
# HT1080 IDH1KD tx: qHTS for induction of synthetic lethality in tumor cells producing 2HG: qHTS for the HT-1080-IDH1KD cell line; HT-1080 IDH1 knockdown viability, ATP luminescence, 48 h; Potency, µM (titrated, usually from 46.1 µM), for inactives: at the top dose activity, negative = toxicity, most hits filed as cytotoxic; 360,000 compounds, 2% hits;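 also: potency is read from the fitted curve at half-maximal effect; 0% = DMSO wells and -100% = cell-free medium wells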
#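 Luminescent ATP read-out (CellTiter-Glo, 10 min at room temperature) after 48 h compound exposure at 37 °C gave viability of IDH1-knockdown HT-1080 cells. Activity was normalised to DMSO and cell-free wells, then fitted as concentration-response curves.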
# HT1080NT lethal: qHTS for induction of synthetic lethality in tumor cells producing 2HG: qHTS for the HT-1080-NT fibrosarcoma cell line. HT-1080-NT fibrosarcoma viability, CellTiter-Glo ATP luminescence, 48 h. Potency, µM (series often up to 46.1 µM), without a hit: at the highest dose activity, negative = less viability, usual class: cytotoxic. 360,000 compounds, 1.6% hits;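 also: NT is the 2HG producing partner of a matched IDH1 knockdown line; potency is read from the fitted curve at half-maximal effect; 0% = DMSO-treated cells and -100% = media-only wells without cells; nearly all actives have a fitted effect of over 55% in size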
#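 Viability of the 2HG-overproducing fibrosarcoma line after 48 hours of compound exposure at 37 degrees C was determined by luminescence with CellTiter-Glo, and concentration-effect curves were then fitted and categorized.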
# uPA surface inh: qHTS for Inhibitors of Cell Surface uPA Generation; 330,000 compounds, 0.31% hits; Potency, µM (titrated, usually from 38.3 µM), for inactives: top-dose activity change, negative = inhibition, actives largely listed as inhibitors; cell surface uPA generation assay, qHTS; active = well fitted inhibition curve with a large enough effect; inconclusive = small, poorly fitted or top-dose-only effect; inactive = no such curve, though single readings can be large or run the other way; tested in mouse RAW 264.7 cells; also: potency is read from the fitted curve at half-maximal effect; nearly all actives have a fitted effect of over 55% in size
# An asterisk follows results filed as active; ? = inconclusive; / = no result given; [ ] = remark or other dose. Hits are enriched below; roughly 19% of the tested compounds scored in any of these assays. Unless noted, calls follow the shape of the dose curve; as a rule, active = well fitted curve in the direction sought with a large enough effect; inconclusive = small, poorly fitted or top-dose-only effect, or another doubt; inactive = no such curve, though single readings can be large; an effect the other way counts as inactive or inconclusive. Unless noted, % is scaled to controls: 0 for no effect and ±100 for the full control effect.
SMILES,IL1B secr inh,DT40 TDP1 no CPT,DT40 TDP1 CPT,HT1080 IDH1KD tx,HT1080NT lethal,uPA surface inh
CC[C@H](CC[C@@H](C)C1CC[C@H]2[C@@H]3CC=C4C[C@@H](O)CC[C@]4(C)[C@H]3CC[C@]12C)C(C)C (some centres not stated),/,-5.0%,5.3%,/,/,/
CCc1ccc2nc(N=C(N)N)nc(C)c2c1,-91.3*,7.31µM*,10.3µM*,?,?,2.8%
Cn1cccc1C(=O)N1CCC2(CCCN(Cc3ccncc3)C2)CC1,/,-27.9%,9.8%,/,/,/
COCC(=O)N1CCN(c2cccc(Cl)c2)CC1,-15.4,-12.5%,-23.2%,-1.6%,3.6%,-2.0%
O=C(CNC(=O)c1cccc(Br)c1)N/N=C/c1cccs1,0.7,13.6%,1.5%,11.5%,9.2%,8.5%
CCc1nc2ccc(C(=O)Nc3cccc(OC)c3)cn2c1N(CC)CCN(C)C,-17.1,3.0%,3.5%,18.7%,2.6%,/
CC(=O)Oc1ccccc1Cn1c(C)c(C(=O)NCc2ccccc2C(F)(F)F)sc1=O,15.1,?,?,-27.4%,?,/
COc1cccc(C(=O)Nc2c[nH]c(=O)[nH]c2=O)c1,23.5,-9.9%,-4.6%,-1.0%,5.1%,0.9%
Cc1nc(C(F)(F)F)c(C(=O)N/N=C(\N)c2ccccn2)s1,46.6,4.11µM*,13µM*,16.4µM*,?,-14.8%
COc1ccc(NC(=O)c2nnn(CC(=O)Nc3ccc4c(c3)OCO4)c2N)cc1OC,1.9,3.9%,8.5%,?,?,-1.6%
O=S(=O)(Nc1cccc2ccccc12)c1ccccc1,-9.7,-19.4%,-27.0%,-18.4%,-6.7%,-0.8%
O=C(Nc1ccccc1)C1=C[C@@H](C2CCCCC2)C[C@@H](OCCCCO)O1,?,-28.3%,0.1%,-4.9%,-4.5%,-3.4%
Cc1ccc(S(=O)(=O)NC(=O)NN2CC3CCCC3C2)cc1 (configuration not stated),16.7,-3.7%,-25.2%,-0.8%,-0.2%,0.2%
CN(C)C(=O)c1ccc(NC(=O)c2cccc(S(=O)(=O)N3CCN(Cc4ccccc4)CC3)c2)cc1,-1.8,18.4µM*,14.6µM*,-7.1%,-5.3%,-9.4%
O=C(c1csc2ccccc12)N1CCN(c2ccc(Cl)c(Cl)c2)CC1,-12.6,23.1µM*,20.6µM*,21.9%,1.3%,-0.6%
Cc1ccc(Cc2c(C)c(C#N)c3[nH]c4ccccc4n3c2=O)cc1,-22.0,23.1µM*,?,-20.1%,-16.5%,-14.5%
Cn1c2ccccc2c2ccc3c(c21)C(=O)C=CC3=O,?,0.517µM*,0.411µM*,22.9%,12.6%,-3.1%
COCCNC(=O)c1cccc(OC2CCN(C(C)COc3ccccc3)CC2)c1 (configuration not stated),0.0,1.0%,?,-3.5%,-11.4%,-13.4%
Cc1cc2oc(=O)cc(C)c2c2occ(-c3ccc(Cl)cc3)c12,/,8.9%,30.5%,/,/,/
O=C(NCc1ccco1)c1cc(-c2cccs2)on1,1.6,14.1µM*,8.91µM*,?,?,/
C=CCn1c2ccccc2c2nnc(SCCN3CCCCC3)nc21,-14.2,18.4µM*,-25.9%,-7.6%,-16.5%,-16.1%
C=CCC(CC=C)(CNC(=O)C(=O)Nc1ccc(C)cc1)c1ccccc1,/,-21.9%,-22.6%,/,/,/
CCOc1ccc(CCNC(=O)c2ccc(-c3nc(CSc4ccc(C)cc4)c(C)o3)cc2)cc1,/,-5.2%,-2.3%,/,/,/
Cc1ccc(NC(=O)Cc2nnc(SCC(=O)NC3CCCC3)n2C)cc1,16.9,-3.5%,-25.4%,20.4%,29.1%,2.6%
COc1ccc(-c2nnn3c2nc(N2CCCC(C)C2)c2ccccc23)cc1 (configuration not stated),/,29.1µM*,?,/,/,/
SMILES,IL1B secr inh,DT40 TDP1 no CPT,DT40 TDP1 CPT,HT1080 IDH1KD tx,HT1080NT lethal,uPA surface inh
COc1ccc(-c2nc3ncccn3c2Nc2ccccc2)cc1,-21.2,?,-1.9%,-0.5%,0.0%,6.5%
COc1ccc(C(=O)N(Cc2ccco2)Cc2cc3cc(C)ccc3[nH]c2=O)cc1OC,?,16.4µM*,?,-2.2%,0.7%,2.7%
Cc1ccc(NS(=O)(=O)c2c(C)nc3sc(C)cn3c2=O)c(C)c1,/,18.4µM*,18.4µM*,/,/,/
COc1ccc(C(=O)NC2CCCc3c2cnn3-c2ccccc2F)cc1OC (configuration not stated),0.0,1.64µM*,5.17µM*,-5.8%,3.8%,-18.3%
OC[C@@H]1CN(Cc2ccc3c(c2)OCO3)C[C@H](n2cnc3c(N4CCN(c5ccccc5)CC4)ncnc32)O1,-1.4,?,18.4µM*,-20.4%,6.9%,/
CN(C)CC/C=C1/c2cc(F)ccc2CSc2ccc(F)cc21,-14.0,-7.2%,?,-7.3%,-10.4%,-2.5%
Cc1ccc(-n2c(=O)c3c4c(sc3n(Cc3ccccc3C)c2=O)CCC4)cc1C,/,-10.9%,-18.5%,/,/,/
CCOc1ccc(Oc2ccccc2NC(=O)CSCC(=O)Nc2cc(C)on2)cc1,4.9,13µM*,23.1µM*,?,?,-4.8%
O=C(Nc1nnc(SCCN2CCOCC2)s1)C1CC(=O)N(c2ccccc2)C1 (configuration not stated),7.6,-3.5%,6.3%,6.5%,7.5%,8.5%
CN(CCO)c1cc(N2CCN(C(=O)c3ccco3)CC2)c2nonc2c1[N+](=O)[O-],-4.3,9.5%,3.0%,7.3%,7.4%,1.5%
O=C(Nc1nc(-c2ccc(Cl)cc2)cs1)c1cccnc1,-9.6,18.4µM*,?,-2.0%,-9.4%,3.8%
O=C(C1CCCN(S(=O)(=O)c2ccc(Br)s2)C1)N1CCCCCC1 (configuration not stated),-5.8,14.6µM*,20.6µM*,-10.2%,-4.7%,2.4%
CC(C)C[C@H](NC(=O)c1[nH]cnc1C(=O)N[C@H](C)c1ccccc1)C(=O)OC(C)(C)C,-54.5*,18.4µM*,?,?,?,?
NS(=O)(=O)c1ccc(CCNC(c2ccccc2)c2ccccc2)cc1,-9.3,23.1µM*,?,-24.9%,-12.9%,/
Cc1nc(N/N=C/c2ccc(O)cc2O)cc(N2CCOCC2)n1,-99.1*,?,?,4.11µM*,?,-9.5%
CCCCc1ccc(NC(=O)CSc2nnc3[nH]c(=O)cc(C)n23)cc1,/,-8.4%,-1.6%,/,/,/
Cc1ccccc1OCC(=O)Nc1nnc(COc2ccccc2)s1,5.1,?,-12.4%,6.4%,6.7%,-0.8%

# Source: PubChem
